# Screening data deposited in PubChem BioAssay by Broad Institute.
# Sampled rows, rich in hits. Any-hit rate of the full collection: about 2.1%.
# U2OS ROS induce – raises reactive oxygen species in U2OS cancer cells. U2OS ROS induction, H2DCF-DA fluorescence. 2% of 46,000 active. ROS induction (% of piperlongumine), % at 10 µM; in the data active = ROS induction above about 79%, passing the limit was not always enough
# YB-1 expr inh – YB-1 expression inhibition; 0.37% of 30,000 active; delta delta Cp (YB-1 minus CDIP) (concentration not given with the values); AID 434959; U2OS, qRT-PCR YB-1 vs CDIP delta delta Cp, 16 h; active compounds read high; zero = DMSO, each unit about twofold;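 active = delta delta Cp rounded down to an integer at or above 3, about 3 SD of DMSO wells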;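 note: higher means less YB-1 transcript or more CDIP transcript relative to DMSO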
# A number is an active result; . = inactive; / = not tested or not shown.
SMILES,U2OS ROS induce,YB-1 expr inh
COc1cc2c(cc1OC)CN(C(=O)[C@H]1[C@@H]3C(=O)O[C@@H](c4ccccc4)[C@@H](c4ccccc4)N3[C@@H](c3ccccc3OCCO)[C@]13C(=O)Nc1ccc(C#CC4(O)CCCCCC4)cc13)CC2,96,.
Cc1ccc(-c2noc(C(C)c3ccc(CC(C)C)cc3)n2)cc1 (stereo unspecified),.,/
CCOC(=O)c1ccc2nc(C(F)(F)F)nc(NCc3ccc(Cl)cc3)c2c1,.,.
COc1cc(OC)cc(-c2nnc(SCc3cccc(C(=O)O)c3)o2)c1,.,/
CCOC(=O)c1cnn(C(=O)Cc2cccc(OC)c2)c1N,.,5.2
Nc1nnnn1/N=C\C=C\c1ccccc1,.,/
CCOc1ccc(-c2c(C#N)c(N)nc(SCC(=O)c3ccc(Cl)cc3)c2C#N)cc1,.,/
COc1ccc(CN2C(=O)[C@@H]3[C@H]4C(=O)O[C@H](c5ccccc5)[C@@H](C)N(C)C(=O)CC/C=C/[C@H]4O[C@@]34C=CCN(Cc3ccccc3)C(=O)[C@@H]24)cc1,122,.
COc1ccc(C2C(C(=O)O)c3ccccc3C(=O)N2Cc2ccc(Cl)cc2)cc1 (stereo unspecified),.,.
N#CCSc1ccc2nnc(-c3ccncc3)n2n1,.,/
COc1ccc(-n2c(C)nnc2SCC(=O)Nc2cccc(C(F)(F)F)c2)cc1,.,/
[N-]=[N+]=NCc1ccccc1C[C@]1(C(=O)NCC(O)CO)N=C(c2ccc(OCCCO)cc2)O[C@H]1c1ccccc1 (stereo partly specified),.,.
COc1ccc(-c2cc(-c3ccccc3)c(C#N)c(SCS(=O)Cc3ccccc3)n2)cc1 (stereo unspecified),87,/
C[C@@H]1CN([C@@H](C)CO)C(=O)c2cc(NC(=O)Cc3cn(C)c4ccccc34)ccc2O[C@H]1CN(C)Cc1ccc(Cl)c(Cl)c1,.,.
COc1cc2c(cc1OC)CN(C(=O)[C@H]1[C@@H]3C(=O)O[C@@H](c4ccccc4)[C@@H](c4ccccc4)N3[C@@H](c3ccc(OCCO)cc3)[C@]13C(=O)Nc1ccc(C#CC4(O)CCCCCC4)cc13)CC2,.,.
CCCc1nc(C)c2c(=O)[nH]c(-c3cc(S(=O)(=O)N4CCN(CC)CC4)ccc3OCC)nn12,134,.
CC(=O)Nc1ccc2nc(SCc3c(C)cc(C)cc3C)sc2c1,.,/
Cc1cc(C)c2nc(NC3=NC(c4ccccc4)CC(=O)N3)nc(C)c2c1 (stereo unspecified),114,/
COc1ccc(CNCc2ccc(F)cc2)cc1,.,/
C/C=C/C=C/C(=O)c1cc(C)c(O)c(C)c1O,102,.
O=C(Nc1cccc(Cl)c1)Nc1ccccc1N1CCCCC1,.,/
C[C@@H]1CN([C@H](C)CO)C(=O)c2cccc(NC(=O)CCCCCC(=O)Nc3ccccc3N)c2O[C@@H]1CN(C)Cc1ccccc1,.,.
CCOc1cccc(/C=N/NC(=O)CCCCC(=O)NO)c1OCC,.,.
CC(C(=O)NCc1cccs1)n1ncn2cccc2c1=O (stereo unspecified),.,/
C[C@@H]1CN([C@@H](C)CO)C(=O)c2cccc(NC(=O)CCCCCC(=O)Nc3ccccc3N)c2O[C@H]1CN(C)Cc1ccccc1,.,.
SMILES,U2OS ROS induce,YB-1 expr inh
Cc1cccn2c(=O)c3cc(C(=O)NCC4CCCO4)c(=N)n(C4CCCCC4)c3nc12 (stereo unspecified),96,/
CCC(=O)Nc1cc(-c2nc3cccnc3s2)ccc1C,.,/
COc1ccc(OC)c(NC(=O)c2cccs2)c1,.,/
CCOC(=O)c1ccc2nc(C(F)(F)F)nc(N3CC(C)OC(C)C3)c2c1 (stereo unspecified),108,.
COc1cccc(CNC(=O)c2cnn3c(C)c(Cc4c(C)cc(C)cc4C)c(C)nc23)c1,142,/
C[C@@H]1CN([C@H](C)CO)C(=O)Cc2cc(NS(=O)(=O)c3cccs3)ccc2O[C@H]1CN(C)S(C)(=O)=O,.,.
COC(=O)Cn1c(=O)c2c(nc3n2CCN3c2ccccc2)n(C)c1=O,.,/
Cc1c(C)c(C)c(C(=O)c2ccccc2C(=O)NCc2cccnc2)c(C)c1C,.,.
O=S(=O)(c1cccs1)N1CCC(C(c2ccccc2)c2ccccc2)CC1,.,/
C=CCNC(=O)c1cc2c(=O)n3cccc(C)c3nc2n(CC2CCCO2)c1=N (stereo unspecified),90,/
CCN(CC)S(=O)(=O)c1ccc2c(c1)c(=O)c(C(=O)O)cn2C,.,/
COc1ccc(-n2nnc3c(SCC(=O)Nc4cccc(C(F)(F)F)c4)ncnc32)cc1,261,/
Cc1ccc(S(=O)(=O)N(CCC(=O)O)Cc2ccccc2)cc1,.,/
CC(=O)N1/C(=C/c2ccc(N(C)C)cc2)C(=O)c2ccccc21,151,/
CCN1CCN(C(=O)C2CCN(S(=O)(=O)c3ccc4c(c3)nc(C)n4C3CCCC3)CC2)CC1,.,/
Cc1ccc(S(=O)(=O)N(C)C[C@@H]2Oc3ccc(NS(=O)(=O)c4ccccc4)cc3CC(=O)N([C@H](C)CO)C[C@@H]2C)cc1,130,.
Cc1cc(NC(=O)C2CCCCC2C(=O)O)ccc1NC(=O)c1ccccc1 (stereo unspecified),126,/
C=CCn1c(SCC(=O)Nc2ccc(S(N)(=O)=O)cc2)nnc1-c1ccco1,.,/
CNC(=O)Nc1ccc(C(=O)OC)cc1,.,/
COc1cccc(C(=O)c2sc3nsc(SCc4ccccc4)c3c2N)c1,335,.
C=C(C)C1CCC2(C)OC(=O)N(Cc3ccccc3)C12C (stereo unspecified),.,/
COCCOC(=O)N1C(=O)[C@@]2(c3ccccc31)[C@H](C(=O)N1CCc3cc(OC)c(OC)cc3C1)[C@H]1C(=O)O[C@H](c3ccccc3)[C@H](c3ccccc3)N1[C@@H]2c1ccccc1OCCO,121,.
Cc1cc(/C=C(/C#N)S(C)(=O)=O)c2c(C)ccc(C(C)C)cc1-2,85,/
C[C@H]1CN([C@@H](C)CO)C(=O)Cc2cc(NC(=O)Cc3cn(C)c4ccccc34)ccc2O[C@H]1CN(C)Cc1ccc(C(=O)Nc2ccccc2N)cc1,.,.
COc1ccc(-c2cc(-c3ccccc3)nc(SCC(=O)N3CCCCC3)c2C#N)cc1,.,/
SMILES,U2OS ROS induce,YB-1 expr inh
Cc1ncoc1C(=O)NCc1ccc(Cl)cc1,.,/
COC(CNC(=O)c1oc2ccc3c(c2c1C)C=CC(C)(C)O3)OC,.,/
C[C@H]1CN([C@@H](C)CO)C(=O)CCCn2cc(nn2)CO[C@H]1CN(C)S(=O)(=O)c1ccccc1,.,.
CC(C)(C)N=C(NS(=O)(=O)c1ccc(Br)cc1)c1ccccc1,.,/
COc1ccc(S(=O)(=O)Nc2cccc3c2O[C@H](CN(C)Cc2ccc(-c4ccccc4)cc2)[C@H](C)CN([C@H](C)CO)C3=O)cc1,96,.
Cc1noc(C)c1NC(=O)N(C)C[C@@H]1Oc2ccc(NS(=O)(=O)c3cccs3)cc2CC(=O)N([C@@H](C)CO)C[C@@H]1C,.,15
COC(=O)COc1cccc(NC(=O)c2ccccc2F)c1,.,/
CC(C)(C)c1cc(C(=O)Nc2ccc(Cl)cc2)n(Cc2ccccc2)n1,.,/
